Results filed as inconclusive are left out. Activity calls are given as the source filed them. Unless noted, calls come from the whole dose curve; as a rule, active = well fitted curve in the direction sought with a large enough effect in the repeat runs; inconclusive = weak or mixed curves; inactive = no such curve, though single readings can be large; an effect the other way counts as inactive or inconclusive.
Legend:
[1] = qHTS assay to identify small molecule agonists of the estrogen receptor alpha (ER-alpha) signaling pathway in the presence of an antagonist - cell viability counter screen (AID 1259386);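 note: cells exposed to compounds for 22 h at 37 °C before the viability read; nearly all actives have a fitted effect of over 30% in size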; note: potency is the fitted concentration of half-maximal effect
Outline: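 VM7Luc4E2 cells (endogenous full-length ER-alpha, 4×ERE-luciferase) were held 5 days in phenol red-free medium with 10% charcoal-stripped FBS, plated, then given 10.0nM ICI-182,780 and compounds at 15 concentrations for 22hr at 37C; viability read by CellTiter-Fluor fluorescence.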

[2] = target: Progesterone receptor (Homo sapiens) (UniProt P06401); experiment: qHTS assay to identify small molecule antagonists of the progesterone receptor (PR) signaling pathway (AID 1346795; active = well fitted inhibition curve with a large enough effect in the signal ratio in the repeat runs, not every such curve was filed as active; the % refers to the signal ratio; note: potency is the fitted concentration of half-maximal effect)
Progesterone receptor (Homo sapiens), sequence (P06401 whole entry, looked up): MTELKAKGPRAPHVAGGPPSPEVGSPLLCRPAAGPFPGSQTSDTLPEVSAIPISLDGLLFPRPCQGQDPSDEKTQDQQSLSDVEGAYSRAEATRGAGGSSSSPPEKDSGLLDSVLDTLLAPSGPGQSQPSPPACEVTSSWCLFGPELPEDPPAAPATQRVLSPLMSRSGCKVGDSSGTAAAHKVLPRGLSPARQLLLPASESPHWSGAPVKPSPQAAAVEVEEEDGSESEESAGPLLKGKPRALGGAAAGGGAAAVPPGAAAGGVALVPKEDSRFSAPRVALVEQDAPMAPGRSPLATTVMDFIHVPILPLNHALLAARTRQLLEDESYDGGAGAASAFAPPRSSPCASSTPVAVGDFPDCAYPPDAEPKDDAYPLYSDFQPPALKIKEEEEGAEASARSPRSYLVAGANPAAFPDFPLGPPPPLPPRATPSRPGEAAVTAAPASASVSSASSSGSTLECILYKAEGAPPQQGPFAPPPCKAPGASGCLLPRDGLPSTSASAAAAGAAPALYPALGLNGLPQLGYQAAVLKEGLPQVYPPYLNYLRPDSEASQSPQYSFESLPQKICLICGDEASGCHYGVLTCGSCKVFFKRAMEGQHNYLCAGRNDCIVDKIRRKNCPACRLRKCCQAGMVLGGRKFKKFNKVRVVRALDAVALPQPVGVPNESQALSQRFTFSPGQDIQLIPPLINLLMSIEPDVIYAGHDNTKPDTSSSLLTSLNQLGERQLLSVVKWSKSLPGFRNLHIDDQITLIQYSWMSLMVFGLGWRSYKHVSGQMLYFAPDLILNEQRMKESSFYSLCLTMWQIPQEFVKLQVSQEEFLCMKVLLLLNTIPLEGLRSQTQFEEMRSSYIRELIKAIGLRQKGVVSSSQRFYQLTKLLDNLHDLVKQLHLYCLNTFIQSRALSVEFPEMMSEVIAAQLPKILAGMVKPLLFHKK
Outline: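 PR-UAS-bla HEK293T cells carrying a UAS-driven beta-lactamase reporter were plated in medium with 2% charcoal-stripped FBS and rested 6 hr at 37C. Compounds were added with 1 nM R5020 (final) for 16 hr, then FRET substrate loaded 2 hr at room temperature.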

[3] = qHTS assay to identify small molecule antagonists of the progesterone receptor (PR) signaling pathway - cell viability counter screen (AID 1346798); note: series mostly up to about 92 µM; nearly all actives have a fitted effect of over 50% in size
Outline: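 PR-UAS-bla HEK293T cells in medium with 2% charcoal-stripped FBS were treated with compounds plus R5020 for 16 hr at 37C. Cell viability was then read by CellTiter-Glo luminescence after 30 min at room temperature in the same wells.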

[4] = qHTS assay to identify small molecule antagonists of the TGF-beta/Smad signaling pathway - cell viability counter screen (AID 1346824); note: nearly all actives have a fitted effect of over 50% in size; note: potency is the fitted concentration of half-maximal effect
Outline: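 Cytotoxicity counter-screen run in the same wells as the beta-lactamase Smad reporter read: CellTiter-Glo luminescence after 30 min at room temperature. HEK 293T SBE-bla cells had 5 hr compound exposure at 37 C with TGF-beta1 (0.25 ng/mL stock).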

[5] = qHTS assay to identify small molecule agonists of the TGF-beta/Smad signaling pathway - cell viability counter screen (AID 1346829); note: top concentration of the series differs between compounds; nearly all actives have a fitted effect of over 45% in size
Outline: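 In parallel with the Smad reporter read, viability of HEK 293T cells stably carrying SBE-bla is quantified by ATP luminescence following 5 hr compound treatment.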

[6] = qHTS assay to identify small molecule agonists of the TGF-beta/Smad signaling pathway (AID 1346859; active = well fitted activation curve with a large enough effect in the signal ratio in the repeat runs, not every such curve was filed as active; the % refers to the signal ratio; note: series mostly up to about 77 µM)
Outline: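 HEK 293T cells stably carrying a beta-lactamase reporter driven by the Smad binding element were seeded overnight, exposed to DMSO-dissolved compounds for 5 hr at 37 C, 5% CO2, then loaded with FRET substrate for 2 hr at room temperature.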

[7] = Human pregnane X receptor (PXR) small molecule agonists, qHTS cell viability counter screen (AID 1346977); note: nearly all actives have a fitted effect of over 50% in size
Outline: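 PXR-Luc HepG2 cells in medium with 5% charcoal-stripped FBS were pre-incubated 5hr, then exposed to compounds for 24hr at 37C. Viability was read in the same wells by CellTiter-Fluor fluorescence, reagent added after 23hr with a 1hr incubation.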

[8] = Caspase-3/7 induction in HepG2 cells by small molecules, qHTS assay (AID 1346978); note: nearly all actives have a fitted effect of over 15% in size
Outline: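 Caspase-3/7 induction was measured by Caspase-Glo 3/7 luminescence (30 min, room temperature) after a 17 hr compound exposure of wild-type HepG2 cells seeded at 2,000 per well and pre-incubated 5 hr.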

[9] = Caspase-3/7 induction in CHO-K1 cells by small molecules, qHTS cell viability counter screen (AID 1346979); note: nearly all actives have a fitted effect of over 35% in size
Outline: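 Wild-type CHO-K1 cells were seeded at 1,500 per well, rested 5hr at 37 C, then exposed to compounds in DMSO. After 16hr, CellTiter-Fluor reagent was added and fluorescence read 1hr later as the viability measure.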

[10] = Caspase-3/7 induction in CHO-K1 cells by small molecules, qHTS assay (AID 1346980); note: nearly all actives have a fitted effect of over 15% in size
Outline: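 Luminescent Caspase-Glo 3/7 read (30min, room temperature) quantified apoptosis induction. Cells were wild-type CHO-K1, treated with compound for 17hr at 37 C and 5% CO2.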

[11] = Caspase-3/7 induction in HepG2 cells by small molecules, qHTS cell viability counter screen (AID 1346981); note: series mostly up to about 92 µM; nearly all actives have a fitted effect of over 30% in size
Outline: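 Wild-type HepG2 cells (2,000/well) were allowed to settle for 5 hr at 37 C, 5% CO2, then dosed with compounds in DMSO by pin transfer. After 16 hr at 37 C, CellTiter-Fluor was added and fluorescence read 1 hr later.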

[12] = target: Nuclear receptor subfamily 1 group I member 2 (Homo sapiens) (UniProt O75469); experiment: Human pregnane X receptor (PXR) small molecule agonists, qHTS assay (AID 1346982); note: nearly all actives have a fitted effect of over 35% in size; note: potency is the fitted concentration of half-maximal effect
Nuclear receptor subfamily 1 group I member 2 (Homo sapiens), sequence (O75469 whole entry, looked up): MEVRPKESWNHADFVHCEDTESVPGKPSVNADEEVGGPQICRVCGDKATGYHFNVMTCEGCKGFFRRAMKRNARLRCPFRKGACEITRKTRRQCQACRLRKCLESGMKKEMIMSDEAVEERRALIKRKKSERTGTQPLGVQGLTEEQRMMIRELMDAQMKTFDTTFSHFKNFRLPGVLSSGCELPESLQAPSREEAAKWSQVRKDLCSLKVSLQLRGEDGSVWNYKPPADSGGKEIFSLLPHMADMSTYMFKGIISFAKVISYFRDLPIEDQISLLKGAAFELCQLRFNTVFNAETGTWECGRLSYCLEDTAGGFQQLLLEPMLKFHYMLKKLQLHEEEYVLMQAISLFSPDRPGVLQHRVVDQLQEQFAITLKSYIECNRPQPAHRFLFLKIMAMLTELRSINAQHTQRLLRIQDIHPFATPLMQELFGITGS
Outline: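 PXR-Luc HepG2 cells (CYP3A4 promoter-driven luciferase) were seeded in medium with 5% charcoal-stripped FBS, left 5 hr at 37 C, then exposed to compounds in DMSO for 24 hr. Luminescence was read after ONE-Glo addition.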

[13] = target: Acetylcholinesterase (Homo sapiens) (UniProt P22303); experiment: Acetylcholinesterase (AChE) small molecule antagonists: colormetric cell-based qHTS assay (AID 1347395; calls by dose curve; note: nearly all actives have a fitted effect of over 30% in size; note: potency is the fitted concentration of half-maximal effect)
Acetylcholinesterase (Homo sapiens), sequence (P22303 whole entry, looked up): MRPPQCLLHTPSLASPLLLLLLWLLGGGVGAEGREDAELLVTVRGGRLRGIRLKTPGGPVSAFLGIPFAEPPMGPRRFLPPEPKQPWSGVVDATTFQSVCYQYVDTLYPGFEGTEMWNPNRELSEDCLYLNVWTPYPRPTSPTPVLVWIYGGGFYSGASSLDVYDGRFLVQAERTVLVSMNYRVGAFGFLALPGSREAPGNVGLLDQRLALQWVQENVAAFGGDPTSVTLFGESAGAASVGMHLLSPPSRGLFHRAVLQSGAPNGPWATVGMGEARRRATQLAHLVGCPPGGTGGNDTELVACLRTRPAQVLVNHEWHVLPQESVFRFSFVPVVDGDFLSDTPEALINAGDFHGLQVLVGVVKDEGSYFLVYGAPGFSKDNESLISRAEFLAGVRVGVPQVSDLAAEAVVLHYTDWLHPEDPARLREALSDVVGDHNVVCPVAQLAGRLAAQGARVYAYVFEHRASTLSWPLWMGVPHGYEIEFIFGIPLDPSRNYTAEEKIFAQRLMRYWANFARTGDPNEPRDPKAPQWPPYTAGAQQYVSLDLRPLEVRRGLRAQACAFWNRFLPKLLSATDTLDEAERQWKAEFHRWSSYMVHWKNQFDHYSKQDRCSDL
Outline: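 SH-SY5Y cells, plated overnight at 37 C, were exposed to compounds for 30 min at 37 C and 5% CO2. Acetylthiocholine plus DTNB was then added, and thiocholine from endogenous AChE was quantified colorimetrically after 90 min at 37 C.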

[14] = target: Nuclear receptor subfamily 1 group I member 2 (Rattus norvegicus) (UniProt Q9R1A7); experiment: Rat pregnane X receptor (rPXR) activation by small molecules, qHTS assay (AID 1346983); details: rPXR luciferase reporter cells, One-Glo luminescence, 24 h; max activation: stronger effect = higher value; note: nearly all actives have a fitted effect of over 20% in size
Nuclear receptor subfamily 1 group I member 2 (Rattus norvegicus), sequence (Q9R1A7 whole entry, looked up): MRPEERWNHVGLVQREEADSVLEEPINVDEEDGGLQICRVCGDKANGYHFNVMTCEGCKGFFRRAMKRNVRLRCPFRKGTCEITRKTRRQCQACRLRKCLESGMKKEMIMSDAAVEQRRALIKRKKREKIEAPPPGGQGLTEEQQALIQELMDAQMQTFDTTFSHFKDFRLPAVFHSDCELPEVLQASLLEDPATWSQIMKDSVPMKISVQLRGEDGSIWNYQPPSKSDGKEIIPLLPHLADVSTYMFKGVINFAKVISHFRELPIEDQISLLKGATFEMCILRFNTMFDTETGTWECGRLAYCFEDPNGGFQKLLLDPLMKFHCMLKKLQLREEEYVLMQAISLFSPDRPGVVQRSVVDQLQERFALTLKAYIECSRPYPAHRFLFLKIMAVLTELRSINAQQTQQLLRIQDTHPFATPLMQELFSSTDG
Outline: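 Luminescent readout (One-Glo luciferase, 30 min room temperature) followed 24 hr compound treatment at 37 C of rPXR cells plated 2,000 per well and preincubated 5hr; qHTS format with compounds delivered in DMSO.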

[15] = target: Thyrotropin-releasing hormone receptor (Homo sapiens) (UniProt P34981); experiment: qHTS assay to identify small molecule agonists of the thyrotropin-releasing hormone receptor (TRHR) signaling pathway (AID 1346891; calls by dose curve; note: series mostly up to about 58 µM)
Thyrotropin-releasing hormone receptor (Homo sapiens), sequence (P34981 whole entry, looked up): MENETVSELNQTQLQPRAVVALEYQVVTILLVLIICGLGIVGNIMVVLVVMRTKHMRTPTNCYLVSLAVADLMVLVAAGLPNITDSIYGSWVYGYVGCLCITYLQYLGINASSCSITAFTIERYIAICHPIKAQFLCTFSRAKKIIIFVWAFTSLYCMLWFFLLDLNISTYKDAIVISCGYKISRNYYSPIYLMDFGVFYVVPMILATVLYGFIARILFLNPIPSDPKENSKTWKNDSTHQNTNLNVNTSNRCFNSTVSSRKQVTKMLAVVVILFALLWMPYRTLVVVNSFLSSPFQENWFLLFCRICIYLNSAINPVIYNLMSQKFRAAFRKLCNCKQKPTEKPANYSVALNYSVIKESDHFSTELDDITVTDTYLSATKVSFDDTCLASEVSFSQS
Outline: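 TRHR-expressing HEK293 cells were plated 18 h at 37 °C/5% CO2, loaded with calcium dye 2 h at 37 °C, then given compound in DMSO; fluorescence was read kinetically for 3 min at 1 s intervals.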

[16] = qHTS assay to identify small molecule agonists of the progesterone receptor (PR) signaling pathway - cell viability counter screen (AID 1346799; calls by dose curve; note: nearly all actives have a fitted effect of over 45% in size)
Outline: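 PR-UAS-bla HEK293T cells, 3,000 per well in medium with 2% charcoal-stripped FBS, were preincubated 6 hr at 37C, then exposed to compounds for 16 hr; viability was read as CellTiter-Glo luminescence after 30 min at room temperature.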

[17] = target: Thyrotropin-releasing hormone receptor (Homo sapiens) (UniProt P34981); experiment: qHTS assay to identify small molecule antagonists of the thyrotropin-releasing hormone receptor (TRHR) signaling pathway (AID 1346877; active = well fitted inhibition curve with a large enough effect in the repeat runs, not every such curve was filed as active; note: series mostly up to about 51 µM)
Outline: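 TRHR-expressing HEK293 cells were seeded, cultured 18 h at 37 °C, then loaded with calcium dye for 2 h. Compounds were pre-incubated 5 min at room temperature before 1 nM TRH (final) was added, and kinetic fluorescence was recorded for 3 min.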

[18] = target: Progesterone receptor (Homo sapiens) (UniProt P06401); experiment: qHTS assay to identify small molecule agonists of the progesterone receptor (PR) signaling pathway (AID 1346784; calls by dose curve; note: nearly all actives have a fitted effect of over 30% in size)
Outline: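 PR-UAS-bla HEK 293T cells carrying a UAS-driven beta-lactamase reporter were seeded in medium with 2% charcoal-stripped FBS, preincubated 6 hr at 37C, then exposed to compounds in DMSO for 16 hr; agonism was read by LiveBLAzer B/G FRET fluorescence.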

[19] = target: Nuclear receptor subfamily 1 group I member 2 (Homo sapiens) (UniProt O75469); experiment: CYP3A4 induction through human pregnane X receptor (PXR) by small molecules, qHTS assay (AID 1346984); note: nearly all actives have a fitted effect of over 40% in size
Outline: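 DPX-2 cells (HepG2 co-transfected with PXR and CYP3A4 promoter-luciferase) treated with compounds 24 h at 37C; luciferin-IPA CYP3A4 substrate 3uM final added for 3 h, then One-Glo; luminescence read. qHTS format.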

[20] = target: Nuclear receptor subfamily 1 group I member 2 (Homo sapiens) (UniProt O75469); experiment: Human pregnane X receptor (PXR) activation by small molecules, qHTS assay (AID 1346985); note: nearly all actives have a fitted effect of over 40% in size
Outline: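 DPX-2 cells (HepG2 co-transfected with a PXR response element and a CYP3A4-promoter luciferase construct) were seeded at 2,000 per well, rested 5 hr at 37C, then exposed to DMSO-dissolved compounds for 24 hr. Activation was read as luciferase luminescence.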
% is set by controls: 0 for no effect and ±100 for the full control effect.

COC(C)(C)C
inactive: Potency [1] | Potency [2] | Potency [3] | Potency [4] | outcome [5] | outcome [6] | Potency [7] | Potency [8] | Potency [9] | Potency [10] | Potency [11] | Potency [12] | Potency [13]

C[C@]12CC[C@H]3[C@@H](CC=C4C[C@@H](O)CC[C@@]43C)[C@@H]1CC[C@@H]2O
inactive: Potency [1] | Potency [2] | Potency [3] | outcome [5] | outcome [6] | Potency [7] | Potency [8] | Potency [9] | Potency [10] | Potency [11] | max activation [14] -0.895%

CSc1ccc(C(=O)C(C)(C)N2CCOCC2)cc1
inactive: Potency [1] | Potency [3] | Potency [4] | outcome [5] | outcome [6] | outcome [15] | Potency [7] | Potency [8] | Potency [9] | Potency [10] | Potency [11] | Potency [13]
active: Potency [2] 27.3 µM

O=C(O)C(Br)CBr (stereo not given)
active: Potency [12] 62.2 µM
inactive: Potency [1] | Potency [2] | Potency [3] | Potency [16] | Potency [4] | outcome [5] | outcome [6] | outcome [17] | outcome [15] | Potency [7] | Potency [8] | Potency [10] | Potency [11] | Potency [13]

CCC(=O)C(CCN(C)C)(c1ccccc1)c1ccccc1
inactive: Potency [1] | Potency [2] | Potency [3] | Potency [16] | Potency [4] | outcome [5] | outcome [6] | outcome [17] | Potency [8] | Potency [10] | Potency [11] | Potency [13]

C[N+](=O)[O-]
inactive: Potency [1] | Potency [18] | Potency [3] | Potency [4] | outcome [5] | outcome [6] | outcome [17] | outcome [15] | Potency [8] | Potency [9] | Potency [10] | Potency [11] | Potency [12] | Potency [13]

CCOP(=S)(OCC)SCSP(=S)(OCC)OCC
active: Potency [12] 5.45 µM | Potency [13] 39.9 µM
inactive: Potency [1] | Potency [18] | Potency [3] | Potency [16] | outcome [5] | outcome [6] | outcome [17] | Potency [8] | Potency [11]

CC(CCc1ccccc1)NC(C)C(O)c1ccc(O)cc1 (stereo not given)
inactive: Potency [1] | Potency [18] | Potency [3] | Potency [4] | outcome [5] | outcome [6] | Potency [8] | Potency [9] | Potency [10] | Potency [11] | Potency [12] | Potency [13]

OC(Cn1cncn1)(c1ccc(F)cc1)c1ccccc1F (stereo not given)
inactive: Potency [1] | Potency [2] | Potency [3] | Potency [16] | Potency [4] | outcome [5] | outcome [6] | outcome [17] | outcome [15] | Potency [7] | Potency [8] | Potency [10] | Potency [11] | Potency [12] | Potency [13]

Fc1ccc(C2(Cn3cncn3)OC2c2ccccc2Cl)cc1 (stereo not given)
inactive: Potency [1] | Potency [18] | Potency [3] | Potency [4] | outcome [5] | outcome [6] | outcome [17] | outcome [15] | Potency [8] | Potency [10] | Potency [11] | Potency [13]

Nc1n[nH]c(N)n1
inactive: Potency [1] | Potency [18] | Potency [16] | Potency [4] | outcome [5] | outcome [6] | Potency [7] | Potency [8] | Potency [9] | Potency [10] | Potency [11] | Potency [12] | Potency [13]

COC(=O)C(c1ccccc1)C1CCCCN1 (stereo not given)
inactive: Potency [1] | Potency [3] | outcome [5] | outcome [6] | outcome [17] | outcome [15] | Potency [7] | Potency [8] | Potency [9] | Potency [10] | Potency [11] | max activation [14] -3.29% | Potency [19] | Potency [20] | Potency [13]

O=C(NCO)NCO
inactive: Potency [1] | Potency [3] | Potency [16] | Potency [4] | outcome [5] | outcome [6] | Potency [7] | Potency [8] | Potency [9] | Potency [10] | Potency [11] | Potency [13]

O=C(Cc1ccccc1)OCc1ccccc1
inactive: Potency [1] | Potency [3] | Potency [4] | outcome [5] | outcome [6] | Potency [7] | Potency [8] | Potency [9] | Potency [10] | Potency [11] | Potency [12] | Potency [13]

CCNc1nc(NC(C)C)nc(OC)n1
inactive: Potency [1] | Potency [3] | Potency [16] | Potency [4] | outcome [5] | outcome [6] | outcome [17] | outcome [15] | Potency [7] | Potency [8] | Potency [9] | Potency [10] | Potency [11] | Potency [13]
active: Potency [12] 27.3 µM

C=CCC1=C(C)[C@@H](OC(=O)[C@@H]2[C@@H](C=C(C)C)C2(C)C)CC1=O
active: Potency [1] 48.6 µM | Potency [2] 27.3 µM | Potency [4] 49 µM | Potency [12] 9.69 µM
inactive: outcome [17] | Potency [8] | Potency [13]

CCCCCCBr
inactive: Potency [1] | Potency [3] | Potency [16] | Potency [4] | outcome [5] | outcome [6] | Potency [7] | Potency [8] | Potency [9] | Potency [10] | Potency [11]

CC(=O)CC(c1ccc(Cl)cc1)c1c(O)c2ccccc2oc1=O (stereo not given)
inactive: Potency [18] | Potency [2] | Potency [3] | Potency [16] | Potency [4] | outcome [5] | outcome [6] | outcome [17] | outcome [15] | Potency [7] | Potency [8] | Potency [9] | Potency [10] | Potency [11] | Potency [12] | Potency [13]

O=C1OC(CCN2CCCCC2)OC1(c1ccccc1)c1ccccc1 (stereo not given)
inactive: Potency [1] | Potency [3] | Potency [4] | outcome [5] | outcome [6] | outcome [17] | outcome [15] | Potency [7] | Potency [8] | Potency [10] | Potency [11] | Potency [13]

CCN(Cc1ccc(Cl)nc1)/C(=C/[N+](=O)[O-])NC
inactive: Potency [1] | Potency [3] | Potency [4] | outcome [5] | outcome [6] | Potency [7] | Potency [8] | Potency [10] | Potency [11] | Potency [12] | max activation [14] -0.716% | Potency [19] | Potency [20] | Potency [13]

From PubChem BioAssay (Tox21)
